Only a selection was taken, and hits are over-represented in it overall.
Dicer inh: blocks human Dicer maturation of pre-miR-21; Q9UPY3; cat-ELCCA pre-miR-21 Dicer processing, chemiluminescence; stronger effect = higher value; z-score at 25 µM; 6% of 47,000 active; in the data active means z-score above about 3, passing the limit was not always enough;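 further: plate controls were vehicle for no effect and no enzyme for full effect; higher signal means more uncleaved substrate so more Dicer inhibition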
* marks the source's active call; other numbers are inactive results.

SMILES	Dicer inh
COc1cc(C2Nc3ccc(C(=O)c4ccccc4)cc3NC3=C2C(=O)CCC3)ccc1OC(C)=O (stereo not drawn)	-0.22
COc1ccc2nc(N)sc2c1	0.42
Cc1ccc2cc(NC(=O)c3cc(C)n(C)n3)ccc2n1	0.49
O=C(COc1ccc(Cl)cc1)N(Cc1cccs1)C1CCS(=O)(=O)C1 (stereo not drawn)	0.47
CCOC(=O)N1CCN(CC(O)COc2c(C)cc(C)cc2C)CC1 (stereo not drawn)	3.3*
CCOc1ccc(/C=N/NC(=S)NCCCOC)cc1	0.51
CC1CCCCC1N1CN=C(Nc2nc3ccccc3s2)NC1 (stereo not drawn)	3.8*
COc1ccc2c(=O)cc(-c3ccccc3)oc2c1	-0.36
Clc1ccc2c(c1)C1CC(c3ccccc3)=NN1C(c1ccncc1)O2 (stereo not drawn)	15*
CCSc1nnc2c(n1)OC(c1ccc(O)c(OC)c1)Nc1ccccc1-2 (stereo not drawn)	1.3
N#Cc1c2c(c(NCCCO)n3c1nc1ccccc13)CCC2	0.69
N/C(=N\OC(=O)Nc1ccc(Cl)cc1)c1ncc([N+](=O)[O-])s1	-2.5
COc1ccc(C2Oc3ccccc3C3CC(c4cccnc4)=NN32)cc1 (stereo not drawn)	1.9
O=C(Nc1nnc(-c2ccc(F)cc2)s1)c1ccc(F)cc1	1.1
CCCCOC(=O)n1c(=O)oc2cc(S(=O)(=O)Nc3ccc(C)cc3)ccc21	3.3*
C=CCn1c(=S)[nH]c2c(OC)c(OC)c(OC)cc2c1=O	-0.05
Cc1cc(C)c2oc3nc(N)c(C#N)cc3c(=O)c2c1	-2.9
CC(C)(C)/C=N/NC(=O)CNS(=O)(=O)c1cccc2nsnc12	-0.72
CC1c2ccsc2CCN1S(=O)(=O)c1cc(C(F)(F)F)cc(C(F)(F)F)c1 (stereo not drawn)	0.66
N#C/C(=C\Nc1cccc(F)c1)S(=O)(=O)c1ccc(Cl)cc1	-0.44
CC(=O)CSC(=Nc1ccc(Cl)cc1)NC(=O)c1c(F)cccc1Cl	1.9
Cc1cccc(Nc2nc(-c3c(C)nc4ccccn34)cs2)c1	4.6*
C=CCSc1nnc2c(n1)OC(/C=C/c1cccs1)N(C(C)=O)c1ccccc1-2 (stereo not drawn)	-1.6
CC(C)c1c(O)nc(SCC(=O)N2CCc3ccccc32)n(-c2ccccc2)c1=O	-1.1
Cc1c(C(=O)Nc2ccccc2SCc2cccc(Cl)c2F)cnn1-c1ccccc1	-2.3
SMILES	Dicer inh
CC1CCc2oc3ccc(NS(=O)(=O)c4cccc5cccnc45)cc3c2C1 (stereo not drawn)	-0.24
Cc1c(Cl)cccc1SCC(=O)O	-1.5
COCCOC(=O)c1c(C)oc2ccc(NS(=O)(=O)c3cccc4cccnc34)cc12	-2.4
CCCOC(=O)C1=C(C)NC2=C(C(=O)CC(C)(C)C2)C1c1ccc(N(CC)CC)cc1 (stereo not drawn)	0.92
COc1ccccc1OCCn1cc(C(=O)O)c2ccccc21	-0.73
Cc1cc(NC(=O)CCCC(=O)O)no1	0.56
CNC(=S)NNS(=O)(=O)c1ccc(Cl)cc1	-3.3
CCOC(=O)Nc1cc(C(=O)OC)ccc1C(=O)OC	2.1
Cn1c(=O)c2c(ncn2CC(=O)Nc2ccc(F)cc2F)n(C)c1=O	0.42
Cc1ccccc1N/C=C(\C#N)C(=O)c1cc(-c2ccc(Cl)cc2)oc1C	-0.22
Cn1nc(-c2ccccc2)c(C#N)c1S(C)(=O)=O	3.2*
COc1ccc(N2C(=O)CC(c3ccccc3)C2=O)cc1 (stereo not drawn)	4.3*
CCSCCOC(=O)C1=C(C)NC2=C(C(=O)CC(C)(C)C2)C1c1coc2ccccc2c1=O (stereo not drawn)	-0.49
O=C(CN1CCCCC1)N1c2ccccc2Sc2ccccc21	-0.03
CSC1=C(C#N)C(c2ccc(Cl)cc2)C(C(=O)OC(C)(C)C)=C(C)N1 (stereo not drawn)	0.96
O=C(CCC(=O)OCC(=O)c1cccs1)Nc1cccc2cccnc12	4.3*
COc1ccc(CN2C(=O)c3oc4ccccc4c(=O)c3C2c2cccc(O)c2)cc1 (stereo not drawn)	-0.77
N#Cc1c(N)nc2ccc(Cl)cc2c1-c1ccccc1	-1.2
Cc1ccc(C2CC(C(F)(F)F)n3ncc(C(=O)Nc4ccc5c(c4)OCO5)c3N2)cc1 (stereo not drawn)	0
N#Cc1c(-c2ccc(Cl)cc2)nc(N/N=C/c2cccs2)[nH]c1=O	3.5*
CC(C)(C)c1ccc(N2C(=O)c3cc(Cl)c(Cl)cc3C2=O)cc1	0.77
COC(=O)C1=C(C)NC2=C(C(=O)CC(c3ccc(Cl)cc3)C2)C1c1ccc(C)cc1 (stereo not drawn)	0.95
COc1ccc(OC)c(NC(=O)CCC(=O)O)c1	5*
CC(C)S(=O)(=O)c1csc(NC(=O)N=S(C)(=O)c2ccc(Cl)cc2)c1Cl (stereo not drawn)	-0.93
O=C(Nc1ccccc1SCCS(=O)(=O)c1ccc(Cl)cc1)c1cccs1	-1.8
SMILES	Dicer inh
COc1ccccc1C1NC(=O)c2c(sc3c2CCN(C)C3)N1 (stereo not drawn)	-2.1
CCSc1nc2c(c(=O)n1C)C1(CCCC1)Cc1ccccc1-2	6.2*
O=C(O)CCSc1nnc(-c2ccncc2)o1	-0.4
CN(C(=O)CSc1cc(Cl)ccc1Cl)c1ccc(F)cc1F	-0.09
Cc1cc(NC(=O)CC2(CC(=O)O)CCCC2)n(C)n1	3.4*
OC(CNCc1ccc2c(c1)OCO2)CSc1cccs1 (stereo not drawn)	0.33
Cn1c(=O)c(/C=C/c2ccccc2)nc2ccccc21	-0.3
COC(=O)C1=C(C)N(Cc2cccnc2)C(=O)C1	-0.1
CCCCCn1c(SCC(=O)Nc2ccc(Cl)cc2)n[nH]c1=O	-0.47
O=c1oc(-c2ccccc2)nc2c1oc1ccc(Cl)cc12	2.5
O=c1cc(Nc2ccc(F)cc2)c2ccccc2o1	1
S=c1[nH]nc(Nc2cccc(Cl)c2Cl)s1	0.97
CC(C)(C)C1CCc2c(sc(NC(=O)COc3ccccc3)c2C(N)=O)C1 (stereo not drawn)	-1.3
C/C(=C\C(=O)c1ccccc1)NCC#N	0.52
CC(C)(C)SCCNc1nc(NCCSC(C)(C)C)nc(Sc2ccc(Cl)cc2)n1	0.71
COc1ccc(C2=NN3C(C2)c2cc(Cl)ccc2OC3c2cccnc2)cc1 (stereo not drawn)	2.7
O=C(NNC(=O)c1ccc(Oc2ccc(C3SCCS3)cc2)o1)c1cccc(Cl)c1	-0.84
O=C(O)c1c(-c2ccccc2)c(-c2ccccc2)n[nH]c1=O	-1.1
CCCc1cc(-c2n[nH]c(C)c2-c2ccc(C(=O)OCC)o2)c(O)cc1O	3.9*
COc1ccccc1-c1nc2ccc(Cl)cc2c(=O)o1	-1.8
COc1ccc(S(=O)(=O)N2CCSC2c2cc(OC)ccc2OC)cc1 (stereo not drawn)	3.7*
CCOc1cc(C2N=C(N)Nc3nc4ccccc4n32)ccc1O (stereo not drawn)	2.4
CC1(C)CC(=O)C2=C(C1)c1c(ccc3ccccc13)NC2c1ccc(O)cc1 (stereo not drawn)	1
CC(=O)N/C(=C\C=C\c1ccccc1)C(=O)O	-0.25
O=C1C(=O)C(c2ccccc2)C(=O)C1c1ccccc1 (stereo not drawn)	1.6
CC1(C)Cc2c(sc3[nH]c(=O)n(CC(=O)O)c(=O)c23)CO1	3.9*
O=C(NCc1ccc2c(c1)OCO2)NC1CCCCC1	2.8
COCCOC(=O)c1c(C)oc2cc(Br)c(OCc3ccc(F)cc3)cc12	-0.19
Cc1cc(C)c2c(n1)sc1c(=O)oc(C)nc12	4.9*
